Sampled rows, rich in hits. Any-hit rate of the full collection: about 2.2%.
GAA850 FXN act = activators of GAA850 frataxin (FXN) promoter; hit rate 0.56% among 360,000; activation, % at 6 µM; HEK293 lucGAA850 FXN promoter luciferase reporter, 24 h; percent of 10 µM SAHA response;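 active = activation above the average of all compounds screened plus 3 SD, cutoff fixed separately per campaign, cut at about 7.5% in these data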;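 also: 0% = DMSO wells and 100% = 10 µM SAHA wells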
SMARCA2 activ = activators of SMARCA2 function. MG213 cells, MMTV-luciferase reporter, dexamethasone, overnight. activation, % at 9.1 µM. hit rate 1% among 370,000. AID 652017; in the data active = activation above about 7.8%;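 also: 0% = vehicle wells and 100% = reference activator wells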
Hsp70 act = Hsp70 transcriptional activation, primary screen. HeLa Hsp70 promoter luciferase reporter, luminescence; scaled: vehicle 0, proteasome-inhibitor control 100%. activation, % at 10 µM. hit rate 0.04% among 200,000. AID 1203;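 active = activation above the mean across all tested compounds plus 3 SD, cutoff set per campaign, cut at about 5.5% in these data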;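 also: 100% = MG132 at 30 µM as the positive control and 0% = DMSO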
GalR3 antagonist = blocks the human galanin receptor 3. AID 651719. HEK293 GalR3-CNG cAMP membrane potential fluorescence; galR3 body fused to GalR1 C-terminus. O60755. inhibition, % at 3 µM. hit rate 0.44% among 360,000;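 active = inhibition above the screen-wide average plus 3 SD, cut at about 13% in these data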;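 also: forskolin and galanin both at EC90 stimulate the cells; cAMP rise reported by CNG channel membrane potential dye signal; 0% = forskolin plus galanin with DMSO and 100% = forskolin alone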
Target sequence (O60755 1-299 limits assumed): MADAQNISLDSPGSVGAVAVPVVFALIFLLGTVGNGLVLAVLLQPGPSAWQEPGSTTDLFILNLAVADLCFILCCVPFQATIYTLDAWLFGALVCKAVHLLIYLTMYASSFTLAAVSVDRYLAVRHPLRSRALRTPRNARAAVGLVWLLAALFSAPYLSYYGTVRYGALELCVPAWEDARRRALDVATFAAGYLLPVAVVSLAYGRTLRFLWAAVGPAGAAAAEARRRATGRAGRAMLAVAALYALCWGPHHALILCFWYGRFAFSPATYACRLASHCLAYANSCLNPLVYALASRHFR
HIF act = HIF pathway transcriptional activation | U2OS HRE-luciferase reporter, luminescence; normalized: DMSO 0%, desferrioxamine 100% | activation, % at 7.5 µM (by protocol) | hit rate 0.32% among 300,000;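 active = mean activation of at least 10% of the iron chelator positive control signal, with at least half of replicates also reaching 10%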
SMARCA2 act conf = confirmation of SMARCA2 (BRM) function activators; shares compounds with SMARCA2 activ; MG213 cells, MMTV-luciferase with dexamethasone, luminescence, overnight; MG213 cells expressing E1A, Rb sequestered; DMSO wells 0%, reference activator 100%; activation, % at 9.1 µM; hit rate 30% among 3,500; AID 652260;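 active = activation above its plate's cutoff, the mean activation of tested wells plus 3 SD, cut at about 7.9% in these data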
GAL4-VP16 Luc = GAL4-VP16 reporter activation counter-screen. HEK293 GAL4-VP16 pG5luc reporter, luciferase luminescence; scaled: DMSO wells 0%, SAHA wells 100%. shares compounds with SMARCA2 activ. hit rate 41% among 3,500. activation, % at 9.1 µM;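 active = activation above the solvent-only control well mean plus 3 SD, averaged across control plates, cut at about 5.2% in these data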
* marks the source's active call; other numbers are inactive results; · = no result shown.

SMILES	GAA850 FXN act	SMARCA2 activ	Hsp70 act	GalR3 antagonist	HIF act	SMARCA2 act conf	GAL4-VP16 Luc
N/C(=N\OC(=O)c1ccc(F)cc1)c1ccccc1	4	7	0	-6	3	·	·
CC(C)CN(/C=N/c1sc2c(c1C#N)CCCCC2)CC(C)C	0	-5	0	1	0	·	·
COc1cccc(C(=O)NCC(=O)N/N=C/c2ccc3c(c2)OCO3)c1	1	8.0*	·	-9	-10	2	0
CCN(C[C@H]1N[C@@](C)(C(=O)OC)[C@H]2C(=O)N(Cc3ccccc3)C(=O)[C@@H]12)C(=O)c1ccc(F)cc1	2	-2	·	1	·	·	·
CN(C)CCNc1ccc(CO)c2sc3ccc(O)cc3c(=O)c12	-4	14*	·	-2	·	5	11*
CCC(C(=O)Nc1ccccc1N1CCCC1)c1ccccc1F (stereo not given)	·	-3	·	·	·	·	·
CC(=O)c1ccc(NCCCN2CCC(C(O)(c3ccccc3)c3ccccc3)CC2)cc1	·	9.6*	·	·	·	1	1
Cc1ccccc1-c1cc(=O)c2ccccc2o1	0	2	·	-4	·	·	·
O=C1CCC2(CCCCC2)N1CCCO	·	-2	·	·	·	·	·
C/C(=C\c1ccccc1)C(=O)Nc1cc(C)on1	5	9.9*	0	-5	-1	5	6.9*
O=C(C1CCCN(Cc2ccccc2F)C1)N1CCCCC1 (stereo not given)	0	2	·	-10	1	·	·
CCCC[C@@H]1C(=O)N2N=C(c3ccccc3)c3ccccc3[C@H]2N2N=C(c3ccccc3)c3ccccc3[C@@H]12	·	-5	·	·	·	·	·
Cc1cc(NC2CCCCC2)nc(N2CCOCC2)n1	2	1	0	0	0	·	·
NC(=S)N/N=C/c1coc2c(ccc3ccccc32)c1=O	5	13*	0	-4	1	2	3
COc1ccc(CN2C[C@H](COCc3ccccc3)Oc3cccc(Oc4ccc(C(C)C)cc4)c3S2(=O)=O)cc1	·	3	·	-2	·	·	·
O=C(OC12CCCN(C1)/C(=C/c1ccc(Cl)cc1)C2)c1ccno1 (stereo not given)	·	-3	·	·	·	·	·
Cn1cnnc1SCC(=O)Nc1ccc2nc(SCc3ccccc3F)sc2c1	5	9.9*	0	-8	2	3	9.0*
O=c1c2ccccc2oc2cc(C#Cc3ccccn3)ccc12	3	8.0*	·	-6	-1	3	9.6*
Cc1ccc(NC(=O)CCC(=O)c2cccs2)c(O)c1	3	10*	·	-6	1	7	3
COc1ccc(CNc2nc3ccccc3n2C)c(OC)c1	3	8.0*	0	-6	4	10*	10*
COc1ccc(-c2ccc3c(n2)CCCN3S(=O)(=O)c2ccc(C#N)cc2)cc1	·	-5	·	-1	·	·	·
O=C(CSc1nnc2ccccn12)Nc1ccccc1Cl	1	-3	·	1	·	·	·
O=C(COc1ccccc1Cl)NC(=S)Nc1ccccc1N1CCCC1	3	11*	·	3	0	-3	0
COc1ccc(NC(=O)c2ccc3[nH]c(=O)c(=O)[nH]c3c2)c(OC)c1	0	0	·	-10	0	·	·
O=C(Nc1cccc2nsnc12)c1ccc2c(c1)OCCO2	0	8.8*	1	-9	3	5	9.7*
SMILES	GAA850 FXN act	SMARCA2 activ	Hsp70 act	GalR3 antagonist	HIF act	SMARCA2 act conf	GAL4-VP16 Luc
COc1cc(OC)c(NC(=O)c2ccccc2F)cc1Cl	6	7	0	-1	0	·	·
Cc1ccc(CNC(=O)C2=NNC(=O)CC2)cc1	1	12*	0	0	0	4	7.9*
CCN(CC)CCN(C(=O)CCS(=O)(=O)c1ccccc1)c1nc2cc(C)cc(C)c2s1	-1	2	·	-7	0	·	·
COc1ccc(OCCC(=O)OCC(=O)NCc2ccccc2)cc1	0	9.8*	-1	1	0	-1	2
Cc1ccccc1N1CCN(S(=O)(=O)c2ccc3c(c2)n(C)c(=O)c(=O)n3C)CC1	·	2	·	·	·	·	·
CC(CCc1ccccc1)NC(=O)CN1CCN(c2ccccc2)CC1 (stereo not given)	2	8.7*	0	-1	0	-1	2
COc1ccc([C@@H]2[C@@H]3C(=O)N(C(C)(C)C)C(=O)[C@@H]3[C@]3(Cc4ccccc4)C(=O)N(c4ccccc4)C(=O)N23)cc1	1	0	·	-8	0	·	·
COc1cccc(C(=O)NCC(=O)N/N=C/c2cccnc2)c1	1	0	·	-12	0	·	·
C[C@@H]1COc2cc(NCCO)ccc2S(=O)(=O)N1	·	-2	·	-4	·	·	·
CCOC(=O)c1sc(N(Cc2ccccc2)C(=O)COC(=O)c2ccccc2O)nc1C	4	0	0	-6	0	·	·
C=CCN1C(=O)[C@@H](CC(=O)NCCCN2CCCC2=O)[C@]2(C(=O)OC)CCCCC=C12	·	8.7*	·	·	·	-1	-2
COC(=O)C1CN(Cc2cn(CCC3OCCO3)nn2)CCS(=O)(=O)N1Cc1ccc(F)cc1 (stereo not given)	·	-3	·	·	·	·	·
Cn1nccc1C(=O)N1CCN(c2ccccc2Cl)CC1	0	8.0*	·	0	0	1	1
O=C(NCc1ccc2c(c1)CCO2)Nc1ccccc1	3	8.7*	·	-1	3	7	5.2*
COc1ccc(C[C@H](C)NC[C@@H](O)c2ccc(O)c(NC=O)c2)cc1	4	14*	·	-6	0	12*	15*
O=c1c2cc(F)ccc2sn1-c1ccccc1Cl	-5	9.0*	·	-5	·	-2	0
CCN(CC)c1ccc(NC(=O)c2cccc(C)c2OC)c(C)c1	4	8.2*	0	-3	0	14*	4
Cc1cc(OCC(=O)NC(C)C)cc(C)c1Cl	1	11*	0	0	0	-5	-1
COc1ccc(N2C(=O)N3[C@H](c4ccc(Br)cc4)[C@@H]4C(=O)N(C(C)(C)C)C(=O)[C@@H]4[C@]3(Cc3ccccc3)C2=O)cc1	-1	0	·	-8	-1	·	·
Brc1ccccc1-n1nnc(-c2nccs2)n1	5	8.3*	0	-6	5	8	16*
COc1cc(/C=N/N(C)c2ccccc2)ccc1O	2	9.3*	0	-3	5	4	9.9*
Cc1ccc(-c2nc3ncccn3c2NC(=O)Nc2ccc(F)cc2)cc1	·	5	·	·	·	·	·
O=C(/C=C/c1c(Cl)cccc1Cl)N1CCN(c2ncccn2)CC1	2	-1	0	-3	0	·	·
Cn1c(NCc2ccc(Cl)cc2)nc2ccccc21	5	8.3*	1	-5	2	8.3*	11*
